{"source": "PubChem BioAssay (NCATS)", "key": {"[1]": {"molecular_target": "Calcium and integrin-binding protein 1 (Homo sapiens) (UniProt Q99828)", "sequence (Q99828 whole entry, looked up)": "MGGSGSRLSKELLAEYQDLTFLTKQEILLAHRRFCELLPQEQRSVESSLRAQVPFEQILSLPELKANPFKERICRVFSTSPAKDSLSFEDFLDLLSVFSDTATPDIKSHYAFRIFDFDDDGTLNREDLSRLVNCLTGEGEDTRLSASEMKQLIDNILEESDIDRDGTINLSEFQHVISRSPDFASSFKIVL", "assay": "Primary qHTS for Identification of Calcium Integrin Binding Protein 1 (CIB1) Competitor (AID 1508620); note: potency is the fitted concentration of half-maximal effect", "settings": "CIB1-GST / FITC-alphaIIb peptide fluorescence polarization; series mostly up to 114 µM", "procedure,_shortened": "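Fluorescence polarization competition: CIB1-GST (1 uM final) preincubated with compound 15 min at room temperature, then FITC-labeled alphaIIb peptide (100 nM final) added for another 15 min. Polarization read at Ex 480/Em 540.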"}, "[2]": {"assay": "Primary qHTS for inhibitors of La Crosse Virus (LACV) - induced cell death in SH-SY5Y cells (AID 1508616);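 note: top concentration of the series differs between compounds; higher means more rescue of cells from virus-induced death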", "settings": "SH-SY5Y LACV cytopathicity rescue, ATP luminescence, 6 d; series mostly up to 9.63 µM", "procedure,_shortened": "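SH-SY5Y cells (6000/well) plated 24 h, then given compounds by pin transfer and LACV at 0.01 MOI for 6 days at 37C. Viability measured by ATPLite luminescence, normalized to infected DMSO and uninfected DMSO.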"}, "[3]": {"molecular_target": "Calcium and integrin-binding protein 1 (Homo sapiens) (UniProt Q99828)", "assay": "Validation qHTS for Identification of Calcium Integrin Binding protein 1 (CIB1) Competitor (AID 1508618)", "settings": "CIB1-GST / FITC-alphaIIb peptide fluorescence polarization; series mostly up to 114 µM", "procedure,_shortened": "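CIB1-GST (1 uM final) in 5 mM HEPES pH 7.4, 125 mM NaCl, 5 mM CaCl2, 0.01% Tween20 was preincubated 15 min at room temperature with compound (up to 114 uM), then FITC-alphaIIb peptide (100 nM) added for 15 min; fluorescence polarization read.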"}, "[4]": {"molecular_target": "Single-stranded DNA cytosine deaminase (Homo sapiens) (UniProt Q9GZX7)", "sequence (Q9GZX7 whole entry, looked up)": "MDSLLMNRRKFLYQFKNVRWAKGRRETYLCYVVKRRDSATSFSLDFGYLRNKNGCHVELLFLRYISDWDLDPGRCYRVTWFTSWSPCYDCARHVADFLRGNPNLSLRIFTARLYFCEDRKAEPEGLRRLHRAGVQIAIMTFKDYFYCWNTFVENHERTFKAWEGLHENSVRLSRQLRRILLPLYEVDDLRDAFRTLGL", "assay": "Validation qHTS assay for inhibitors of Activation Induced Cytidine Deaminase (AID): AID signal (AID 1347429)", "settings": "Recombinant AID, FRET ssDNA deamination with UDG, fluorescence; series mostly up to 115 µM", "procedure,_shortened": "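FRET deamination assay: 1 uM AID (4/3x stock) with UDG, compound up to 114 uM, then 250 nM DJC20/DJC23 substrate (4x stock) for 4 hr at room temperature. NaOH added, 30 min; fluorescence read 540/590 nm.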"}}, "note": "Results filed as inconclusive are left out. Entries that show only a call come without a potency. Calls of active or inactive are those of the source. Calls come from the whole dose curve; as a rule, active = well fitted curve in the direction sought with a large enough effect; inconclusive = small, poorly fitted or top-dose-only effect, or another doubt; inactive = no such curve, though single readings can be large; an effect the other way counts as inactive or inconclusive."}
{"compound": "CCCC(=O)OC[C@@H](OC(=O)CCC)[C@@H](OC(=O)CCC)[C@H](Cn1c2nc(=O)[nH]c(=O)c-2nc2cc(C)c(C)cc21)OC(=O)CCC", "values": [{"measurement": "Potency", "setting": "[1]", "result": "2820 nM (active)"}]}
{"compound": "O=C(O)c1cc(=O)c2ccccc2[nH]1", "values": [{"measurement": "Potency", "setting": "[2]", "result": "inactive"}, {"measurement": "outcome", "setting": "[3]", "result": "inactive"}]}
{"compound": "NC(=S)NCCC[C@H](N)C(=O)O", "values": [{"measurement": "Potency", "setting": "[4]", "result": "inactive"}]}
{"compound": "CCOC(=O)C1=C(C)NC(C)=C(C(=O)OCC)C1c1c(F)c(F)c(F)c(F)c1F", "values": [{"measurement": "Potency", "setting": "[4]", "result": "inactive"}, {"measurement": "Potency", "setting": "[2]", "result": "inactive"}]}
{"compound": "C#CCN1C(C)=C(C(=O)OC)C(c2cccc([N+](=O)[O-])c2)C(C(=O)OCC)=C1C", "note": "(stereo not drawn)", "values": [{"measurement": "Potency", "setting": "[4]", "result": "inactive"}, {"measurement": "Potency", "setting": "[2]", "result": "inactive"}]}
